The record followed here is ChEMBL document CHEMBL3988442, “University of Dundee, Small-Polar-MMV Screening Library” (2021).

For some assays here: Results with a measured potency or affinity are listed apart.

Holding throughout (set-up): scale not given: direction of the effect not stated beside the values
The target in experiment [1] is Protein translocase subunit SecA (Escherichia coli (strain K12)) (UniProt P10408). As to the kind of experiment: Assay to Identify E. coli SecA ATPase Inhibitors. The class given is functional. The conditions noted are these: 30 µM.
In experiment [2] the target is T1, Ubiquitin-activating enzyme e1, putative (Leishmania donovani (strain BPK282A1)) (UniProt E9BSI1).
T1 sequence (whole entry): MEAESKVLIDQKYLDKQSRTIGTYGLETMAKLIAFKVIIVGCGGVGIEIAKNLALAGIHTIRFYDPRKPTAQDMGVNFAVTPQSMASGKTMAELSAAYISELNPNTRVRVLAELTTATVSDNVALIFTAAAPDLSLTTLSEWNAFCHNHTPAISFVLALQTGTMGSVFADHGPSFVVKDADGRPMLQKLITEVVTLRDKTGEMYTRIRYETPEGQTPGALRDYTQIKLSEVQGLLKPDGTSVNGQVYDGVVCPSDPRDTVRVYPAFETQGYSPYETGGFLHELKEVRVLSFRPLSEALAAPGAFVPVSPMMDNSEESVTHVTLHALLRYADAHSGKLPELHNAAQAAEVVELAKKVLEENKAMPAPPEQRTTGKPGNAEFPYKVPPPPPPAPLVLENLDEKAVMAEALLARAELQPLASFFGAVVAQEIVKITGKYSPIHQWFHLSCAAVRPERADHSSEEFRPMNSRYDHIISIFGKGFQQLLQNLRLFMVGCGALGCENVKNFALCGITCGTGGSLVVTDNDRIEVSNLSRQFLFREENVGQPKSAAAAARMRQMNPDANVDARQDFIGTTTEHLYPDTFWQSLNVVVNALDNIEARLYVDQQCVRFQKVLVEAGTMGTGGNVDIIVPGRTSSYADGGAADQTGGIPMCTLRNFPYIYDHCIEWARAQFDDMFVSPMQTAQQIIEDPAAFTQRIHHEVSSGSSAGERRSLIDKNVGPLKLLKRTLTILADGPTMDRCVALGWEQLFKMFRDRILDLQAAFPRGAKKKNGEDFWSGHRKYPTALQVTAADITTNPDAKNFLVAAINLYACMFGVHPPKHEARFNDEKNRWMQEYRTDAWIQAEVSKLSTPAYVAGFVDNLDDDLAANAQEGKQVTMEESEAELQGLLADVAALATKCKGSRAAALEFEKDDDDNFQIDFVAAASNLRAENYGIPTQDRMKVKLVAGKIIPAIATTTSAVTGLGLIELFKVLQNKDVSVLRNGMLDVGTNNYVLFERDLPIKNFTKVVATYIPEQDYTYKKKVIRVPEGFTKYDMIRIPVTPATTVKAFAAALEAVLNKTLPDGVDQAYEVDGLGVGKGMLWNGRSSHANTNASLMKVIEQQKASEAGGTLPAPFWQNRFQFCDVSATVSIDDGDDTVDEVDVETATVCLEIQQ
As to the kind of experiment: Leishmania donovani Ubiquitin Activating Enzyme (LdE1). The class given is functional. The conditions noted are these: 30 µM.

Experiment [3] addresses AMP-activated protein kinase, AMPK (Homo sapiens) (UniProt P54646+O43741+P54619+Q9UGJ0+Q9Y478+Q13131+Q9UGI9). As to the kind of experiment: AMP-dependent Kinase enzyme assay. An in vitro enzyme assay that detects ADP turnover that is directly proportional to AMPK activity. This uses naive AMPK that is activated during the assay with MK-8722. The class given is functional. Particulars: 30 µM.

Experiment [4] concerns the target Sialic acid-binding Ig-like lectin 9 (Homo sapiens) (UniProt Q9Y336). As to the kind of experiment: Hs-Siglec9 ALPHAscreen SOP 20170721. Particulars: 10 µM.
For the next experiment, the system named is Trypanosoma cruzi. As to the kind of experiment: Trypanosoma cruzi phosphomannomutase and mannose-1-phosphate guanylyltransferase assay. The format is functional. Particulars: 10 µM.
Experiment [5] addresses T2, Arginase-2, mitochondrial (Homo sapiens) (UniProt P78540).
T2 sequence (whole entry): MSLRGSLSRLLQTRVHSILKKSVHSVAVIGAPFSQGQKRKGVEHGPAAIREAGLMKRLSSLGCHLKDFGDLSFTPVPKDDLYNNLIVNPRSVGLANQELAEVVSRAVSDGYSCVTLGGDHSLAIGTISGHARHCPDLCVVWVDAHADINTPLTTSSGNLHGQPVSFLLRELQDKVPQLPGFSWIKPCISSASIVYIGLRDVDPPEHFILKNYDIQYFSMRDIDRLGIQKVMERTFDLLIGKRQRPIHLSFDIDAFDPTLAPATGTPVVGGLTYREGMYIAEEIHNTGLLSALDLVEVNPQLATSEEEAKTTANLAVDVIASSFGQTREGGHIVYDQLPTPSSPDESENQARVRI
As to the kind of experiment: in vitro enzyme assay to detect the production of urea directly proportional to the activity of Arginase II. Further: in the data most compounds retested in dose-response had high values. The class given is functional. Particulars: 33.3 µM.

In experiment [6] the target is T3, Proteasome subunit beta (Trypanosoma cruzi) (UniProt O96673).
T3 sequence (whole entry): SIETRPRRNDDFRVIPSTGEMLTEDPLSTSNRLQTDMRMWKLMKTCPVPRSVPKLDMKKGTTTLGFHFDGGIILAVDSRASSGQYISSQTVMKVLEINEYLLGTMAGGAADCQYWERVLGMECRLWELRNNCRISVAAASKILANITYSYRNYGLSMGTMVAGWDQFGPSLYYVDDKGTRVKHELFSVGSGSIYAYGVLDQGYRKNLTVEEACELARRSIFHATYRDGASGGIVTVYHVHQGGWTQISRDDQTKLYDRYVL
As to the kind of experiment: Trypanosoma cruzi proteasome chymotrypsin-like activity (TcProtChymo) assay. Further: in the data most compounds retested in dose-response had high values. The class given is functional. The conditions noted are these: 9.37 µM.

For another experiment, the species on record is Homo sapiens. The experiment in a line: To identify inhibition of the IFN signalling (Jak-Stat) pathway via expression of an eGFP reporter gene under the control of an IFN-stimulated response element (ISRE) containing MxA promoter. The class given is functional. Particulars: 30 µM. On the technique in general: A reporter such as luciferase makes a cellular process visible.

Experiment [7] has as its target T4, Tyrosyl-tRNA synthetase, putative (Trypanosoma cruzi (strain CL Brener)) (UniProt Q4DSP6).
T4 sequence (whole entry): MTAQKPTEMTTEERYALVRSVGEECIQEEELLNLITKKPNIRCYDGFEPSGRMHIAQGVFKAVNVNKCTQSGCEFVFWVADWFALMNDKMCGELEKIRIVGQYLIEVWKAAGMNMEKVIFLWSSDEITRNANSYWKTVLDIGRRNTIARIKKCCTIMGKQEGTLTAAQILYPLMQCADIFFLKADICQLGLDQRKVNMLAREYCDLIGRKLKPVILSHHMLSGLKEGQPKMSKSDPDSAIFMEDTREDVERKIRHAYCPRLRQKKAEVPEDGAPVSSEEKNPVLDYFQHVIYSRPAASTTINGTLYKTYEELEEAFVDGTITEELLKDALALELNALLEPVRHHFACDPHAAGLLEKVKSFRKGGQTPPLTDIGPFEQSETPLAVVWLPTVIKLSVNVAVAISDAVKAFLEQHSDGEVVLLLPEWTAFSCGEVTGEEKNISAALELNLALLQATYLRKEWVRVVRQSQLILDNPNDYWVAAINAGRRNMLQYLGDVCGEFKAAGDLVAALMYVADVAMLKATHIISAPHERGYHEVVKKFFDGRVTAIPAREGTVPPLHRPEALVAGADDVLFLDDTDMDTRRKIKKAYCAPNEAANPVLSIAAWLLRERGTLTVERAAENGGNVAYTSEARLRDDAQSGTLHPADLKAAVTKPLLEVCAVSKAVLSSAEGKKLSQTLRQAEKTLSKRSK
As to the kind of experiment: Trypanosoma cruzi tyrosyl tRNA synthetase (TcYRS) _High Tyrosine SOP. Further: in the data most compounds retested in dose-response had high values. The class given is functional. The conditions noted are these: 30 µM.

Experiment [8] addresses T4, Tyrosyl-tRNA synthetase, putative (Trypanosoma cruzi (strain CL Brener)). The experiment in a line: Trypanosoma cruzi tyrosyl tRNA synthetase (TcYRS) SOP. The class given is functional. The conditions noted are these: 30 µM.
In experiment [9] the target is Chromo domain-containing protein 1 (Saccharomyces cerevisiae (strain ATCC 204508 / S288c) (Baker's yeast)) (UniProt P32657). As to the kind of experiment: ScCHD-1 Enzyme Inhibition Assay. Further: in the data most compounds retested in dose-response had high values. The format is functional. Particulars: 30 µM.
Chain of Chromo domain-containing protein 1 (Saccharomyces cerevisiae (strain ATCC 204508 / S288c) (Baker's yeast)) (P32657 whole entry, the tested form may be a part): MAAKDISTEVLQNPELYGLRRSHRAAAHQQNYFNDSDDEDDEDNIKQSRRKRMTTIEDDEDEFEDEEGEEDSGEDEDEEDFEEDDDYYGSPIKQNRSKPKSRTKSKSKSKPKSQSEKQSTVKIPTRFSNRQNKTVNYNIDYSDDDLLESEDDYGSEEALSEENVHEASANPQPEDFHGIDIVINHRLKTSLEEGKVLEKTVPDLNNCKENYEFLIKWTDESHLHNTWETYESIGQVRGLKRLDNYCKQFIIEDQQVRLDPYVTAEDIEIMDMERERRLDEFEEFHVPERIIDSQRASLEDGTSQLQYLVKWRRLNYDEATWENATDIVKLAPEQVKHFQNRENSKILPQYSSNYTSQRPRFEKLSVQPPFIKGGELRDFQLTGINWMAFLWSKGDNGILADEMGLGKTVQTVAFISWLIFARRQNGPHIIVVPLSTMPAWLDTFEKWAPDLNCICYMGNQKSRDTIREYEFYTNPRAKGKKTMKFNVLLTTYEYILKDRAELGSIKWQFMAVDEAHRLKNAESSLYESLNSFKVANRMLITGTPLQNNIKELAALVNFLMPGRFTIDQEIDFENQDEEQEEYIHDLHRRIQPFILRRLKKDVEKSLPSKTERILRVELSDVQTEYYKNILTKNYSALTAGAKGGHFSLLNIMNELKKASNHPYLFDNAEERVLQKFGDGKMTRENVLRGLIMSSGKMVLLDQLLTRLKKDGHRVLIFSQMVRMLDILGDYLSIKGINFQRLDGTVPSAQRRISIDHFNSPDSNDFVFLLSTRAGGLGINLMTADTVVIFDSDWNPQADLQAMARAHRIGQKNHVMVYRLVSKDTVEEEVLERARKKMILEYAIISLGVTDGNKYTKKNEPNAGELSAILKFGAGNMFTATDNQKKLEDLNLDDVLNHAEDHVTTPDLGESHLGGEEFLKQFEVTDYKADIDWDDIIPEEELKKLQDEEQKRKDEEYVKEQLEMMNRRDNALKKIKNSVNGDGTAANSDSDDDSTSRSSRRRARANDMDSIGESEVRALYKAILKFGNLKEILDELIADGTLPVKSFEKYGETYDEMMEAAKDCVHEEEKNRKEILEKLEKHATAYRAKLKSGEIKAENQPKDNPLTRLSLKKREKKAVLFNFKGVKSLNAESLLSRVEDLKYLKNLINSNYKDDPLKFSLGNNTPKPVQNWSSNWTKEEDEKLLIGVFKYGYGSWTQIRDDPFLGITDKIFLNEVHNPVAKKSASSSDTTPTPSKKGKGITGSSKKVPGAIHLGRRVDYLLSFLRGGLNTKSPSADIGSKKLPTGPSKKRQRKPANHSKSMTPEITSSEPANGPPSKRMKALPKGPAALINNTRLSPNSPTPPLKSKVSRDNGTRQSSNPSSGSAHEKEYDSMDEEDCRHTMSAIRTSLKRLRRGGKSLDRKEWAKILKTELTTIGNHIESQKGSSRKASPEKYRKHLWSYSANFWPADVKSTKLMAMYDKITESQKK

Chain of Protein translocase subunit SecA (Escherichia coli (strain K12)) (P10408 whole entry): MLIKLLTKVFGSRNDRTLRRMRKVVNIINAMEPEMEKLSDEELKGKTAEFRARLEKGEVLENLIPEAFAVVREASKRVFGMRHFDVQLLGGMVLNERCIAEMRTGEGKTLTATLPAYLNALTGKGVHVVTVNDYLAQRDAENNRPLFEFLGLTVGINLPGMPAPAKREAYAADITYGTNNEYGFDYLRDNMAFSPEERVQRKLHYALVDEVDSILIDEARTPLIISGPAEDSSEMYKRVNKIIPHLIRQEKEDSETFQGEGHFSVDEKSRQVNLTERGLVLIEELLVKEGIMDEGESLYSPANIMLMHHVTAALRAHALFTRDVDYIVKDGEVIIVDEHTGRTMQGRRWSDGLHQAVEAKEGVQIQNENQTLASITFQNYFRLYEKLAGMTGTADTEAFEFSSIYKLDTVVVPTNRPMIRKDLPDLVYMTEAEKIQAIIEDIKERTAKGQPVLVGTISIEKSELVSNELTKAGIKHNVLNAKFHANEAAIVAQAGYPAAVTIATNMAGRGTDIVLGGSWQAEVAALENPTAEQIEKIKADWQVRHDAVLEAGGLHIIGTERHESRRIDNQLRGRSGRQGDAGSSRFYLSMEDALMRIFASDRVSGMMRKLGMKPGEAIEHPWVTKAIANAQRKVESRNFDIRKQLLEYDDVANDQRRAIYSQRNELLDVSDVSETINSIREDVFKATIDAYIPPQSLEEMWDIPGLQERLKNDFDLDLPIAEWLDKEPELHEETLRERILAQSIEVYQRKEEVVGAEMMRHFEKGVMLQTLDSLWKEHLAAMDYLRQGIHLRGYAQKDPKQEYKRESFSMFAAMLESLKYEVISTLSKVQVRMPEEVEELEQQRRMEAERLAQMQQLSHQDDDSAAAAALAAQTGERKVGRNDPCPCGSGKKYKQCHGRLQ
Chain of Sialic acid-binding Ig-like lectin 9 (Homo sapiens) (Q9Y336 whole entry): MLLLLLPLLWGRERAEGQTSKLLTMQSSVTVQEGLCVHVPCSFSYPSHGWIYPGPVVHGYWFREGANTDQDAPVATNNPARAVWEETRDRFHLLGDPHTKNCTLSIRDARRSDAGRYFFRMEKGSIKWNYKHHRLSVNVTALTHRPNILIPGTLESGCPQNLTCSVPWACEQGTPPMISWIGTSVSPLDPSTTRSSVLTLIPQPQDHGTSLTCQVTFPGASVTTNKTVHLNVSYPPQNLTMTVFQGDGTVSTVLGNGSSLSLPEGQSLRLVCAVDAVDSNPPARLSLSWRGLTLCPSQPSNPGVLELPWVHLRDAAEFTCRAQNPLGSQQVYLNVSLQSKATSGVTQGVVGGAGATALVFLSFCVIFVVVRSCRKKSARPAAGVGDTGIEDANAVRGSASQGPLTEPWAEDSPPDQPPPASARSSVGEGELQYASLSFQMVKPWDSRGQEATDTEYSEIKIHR

Regarding `CN1CCN(Cc2nc3ccccc3[nH]2)[C@H]2CS(=O)(=O)C[C@H]21`, the Percent Effect was -1.9% in experiment [1]; 8.11% in experiment [2]; -2.29% in experiment [3]; -1.77% in experiment [4]; -1.07% in the experiment with Trypanosoma cruzi; -1.24% in experiment [5]. Moreover, the Percent Effect in [6] was 13.1%; in the experiment filed under Homo sapiens, 5.83%; in experiment [7] it was 10.8%; in experiment [8], 18.5%; in experiment [9], -2.69%.
As to `Cc1ccc(C(=O)N2CCC3(CC2)NC(=O)CC3c2ccccc2)cn1` (stereo not given), the Percent Effect in experiment [1] is -2.54%; in experiment [2], 2.67%; in [3], 3.38%; in experiment [4], 7.94%; in the experiment with Trypanosoma cruzi, 0.965%; in [5], -48.6%. The Percent Effect in [6] is 7.35%; in the experiment listed under Homo sapiens, -9.77%; in experiment [7], 2.08%; in experiment [8], 5%; in experiment [9] it was -2.72%.
As for `COc1c(CNCCNC(=O)c2ccco2)c(C)nn1C`, the Percent Effect in experiment [1] is -4.26%; in [2], 2.7%; in experiment [3] it was -4.46%; in [4], 0.652%; in the experiment on Trypanosoma cruzi, -1.39%; in experiment [5] it was -0.185%. For the same compound, the Percent Effect in experiment [6] stood at 4.31%; in the experiment listed under Homo sapiens, 11.3%; in experiment [7] it was 3.96%; in [8] it was 11%; in [9], 0.206%.
Take `O=C(N1CCOCC1)N1CCc2ncnc(NC3CC3)c2CC1`: the Percent Effect in [1] was -0.799%; in [2], 0%; in experiment [3], 6.99%; in experiment [4] it was -5.96%; in the experiment with Trypanosoma cruzi, -7.81%; in [5], 6.67%. Besides, the Percent Effect stood at 19.2% in experiment [6]; 19.9% in the experiment listed under Homo sapiens; 0.99% in experiment [7]; 6.1% in experiment [8]; 0.83% in experiment [9].
In the case of `Cc1ccc(C(O)CNC(=O)NCc2nc(C)cs2)cc1` (stereo not given), the Percent Effect in [1] is -1.18%; in [2], 5.41%; in experiment [3] it was 2.46%; in [4], 3.69%; in the experiment with Trypanosoma cruzi, -6.56%; in experiment [5], 1.43%. Further, the Percent Effect in [6] was 12.9%; in the experiment listed under Homo sapiens it was 5.94%; in experiment [7], 2.65%; in experiment [8] it was 12.2%; in experiment [9], -3.85%.
On to `Cc1ccc(CN(C)C(=O)CN2CCOC(Cn3cncn3)C2)o1` (stereo not given), for which the Percent Effect in experiment [1] is 1.63%; in experiment [2], 15.2%; in [3], -6.86%; in experiment [4], -11.8%; in the experiment with Trypanosoma cruzi, -7.46%; in experiment [5], 9.89%. The Percent Effect in experiment [6] is 13%; in the experiment listed under Homo sapiens it was 16.3%; in [7], 5.42%; in experiment [8], 11.4%; in experiment [9] it was -2.75%.
Take `N#Cc1ccc(CNCC2CCN(CCO)CC2)cc1`: the Percent Effect in [1] is -1.19%; in [2], 5.48%; in experiment [3] it was -0.789%; in experiment [4], -1.57%; in the experiment on Trypanosoma cruzi, -7.05%; in experiment [5], 5%. The Percent Effect in experiment [6] is 9.58%; in the experiment filed under Homo sapiens it was 11.5%; in [7], 0%; in experiment [8], 10%; in [9], -2.99%.
Regarding `Cc1nc(COCc2cnc3n2CCN(CC2CCC2)C3C)cs1` (stereo not given), the Percent Effect in experiment [1] is -1.98%; in experiment [2] it was -2.67%; in [3], -6.08%; in [4], 4.28%; in the experiment on Trypanosoma cruzi it was 8.11%; in experiment [5], -56.8%. Moreover, the Percent Effect was 12.7% in experiment [6]; -20.7% in the experiment filed under Homo sapiens; -1.04% in experiment [7]; 7.5% in experiment [8]; -4.06% in experiment [9].
As for `Cc1occc1C(=O)N1CCC2(CCC(=O)N(CC(N)=O)C2)CC1`, the Percent Effect is -6.56% in [1]; -4.17% in experiment [2]; 0.341% in experiment [3]; 3.65% in [4]; -3.6% in the experiment on Trypanosoma cruzi; 2.21% in experiment [5]. The Percent Effect was 10.9% in experiment [6]; 3% in the experiment listed under Homo sapiens; -2.1% in [7]; -7.69% in [8]; -2.07% in experiment [9].
For the compound `O=C(COCC1CC1)N1CCCC(n2cncn2)C1` (stereo not given), the Percent Effect in experiment [1] was 1.39%; in [2], 10.8%; in experiment [3], -12%; in [4] it was -7.81%; with Trypanosoma cruzi it was -3.3%; in [5], -2.81%. Also, the Percent Effect in [6] was 13%; in the experiment listed under Homo sapiens, 12.5%; in [7], 1.48%; in [8] it was 16.1%; in [9], -2.64%.
